This passage reports growth results from PubChem BioAssay (NCI).

This is part of a sample that, as a whole, favours compounds with a hit. Of some 83,000 tested, about 20% had one in any assay.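 Negative percent growth values reflect cell death: -40 means 40% of the cells present at the start died, and -100 means all died.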 Values without a mark were called inactive. Calls of active or inactive are those of the source. The calls were made as follows: active = growth percent below 10; inactive = the rest.

Among the test systems are SK-MEL-2 melanoma; EKVX NSCLC; SN12C renal; UO-31 renal; TK-10 renal; ACHN renal; A498 renal; CCRF-CEM leukemia; MOLT-4 leukemia; SR leukemia; RPMI-8226 leukemia; OVCAR-8 ovarian; OVCAR-5 ovarian; OVCAR-4 ovarian; SK-OV-3 ovarian; IGROV1 ovarian; OVCAR-3 ovarian; HS 578T breast; NCI/ADR-RES ovarian.
Common to all, as to experiment: NCI-60 one-dose screen, 48 h (100 = growth as untreated, 0 = no growth, -100 = all killed)
Conditions in all cases: 10 µM unless noted

Turning to `c1nc(SC2=NCCN2)c2[nH]cnc2n1`, the growth in the assay on SK-MEL-2 melanoma is 38.8%; in the assay on EKVX NSCLC it was 88.7%; with SN12C renal, 78.7%; in the assay with UO-31 renal, 40.6%; in the assay on TK-10 renal it was 22.6%; in the assay with ACHN renal, 54.2%. For the same molecule, the growth with A498 renal was 92.8%; in the assay with CCRF-CEM leukemia, 31.3%; in the assay on MOLT-4 leukemia, 16%; in the assay on SR leukemia it was 22%; in the assay with RPMI-8226 leukemia, 29.2%; with OVCAR-8 ovarian, 41%. The growth in the assay on OVCAR-5 ovarian is 48.5%; in the assay on OVCAR-4 ovarian it was 61.7%; with SK-OV-3 ovarian, 8.1% (active); in the assay with IGROV1 ovarian, 64%; in the assay with OVCAR-3 ovarian, 30.8%; in the assay with HS 578T breast, 79.4%.
On to `O=C1OC(c2ccc(-c3ccccc3)cc2)=C/C1=C/C=C/c1ccccc1`, for which the growth in the assay with SK-MEL-2 melanoma is 114%; in the assay with EKVX NSCLC, 102%; with SN12C renal, 99.9%; in the assay on UO-31 renal it was 80%; with TK-10 renal, 107%; with ACHN renal, 102%. Further, the growth was 84.4% in the assay with A498 renal; 24.2% in the assay on CCRF-CEM leukemia; 98.5% in the assay on MOLT-4 leukemia; 98.3% in the assay on SR leukemia; 95% in the assay with RPMI-8226 leukemia; 103% in the assay with OVCAR-8 ovarian. Besides, the growth is 91.3% with OVCAR-5 ovarian; 95% in the assay with OVCAR-4 ovarian; 102% with SK-OV-3 ovarian; 99% in the assay on IGROV1 ovarian; 99.3% in the assay with OVCAR-3 ovarian; 86.9% with HS 578T breast. Also, the growth in the assay with NCI/ADR-RES ovarian is 114%.
For `COc1cc(NC(=O)c2cc(OC)c3ccn(C)c3c2)cc2c1C[C@]1(C)CC[C@@H](O)C(C)(C)[C@H]1O2`, the growth is 31.1% in the assay on SK-MEL-2 melanoma; 65.2% in the assay on EKVX NSCLC; 86.6% with SN12C renal; 2.9% (active) in the assay on UO-31 renal; 90% with TK-10 renal; 36.6% with ACHN renal. Moreover, the growth in the assay on A498 renal is 1.9% (active); in the assay on CCRF-CEM leukemia, 19.6%; in the assay with MOLT-4 leukemia, 6.92% (active); in the assay on SR leukemia, 19.2%; in the assay on RPMI-8226 leukemia, -16.6% (active); in the assay with OVCAR-8 ovarian it was 75.8%. In addition, the growth was 81.4% in the assay with OVCAR-5 ovarian; 84.6% with OVCAR-4 ovarian; 53% in the assay on SK-OV-3 ovarian; 68% in the assay on IGROV1 ovarian; 80.7% in the assay on OVCAR-3 ovarian; 10.2% in the assay with HS 578T breast. The growth in the assay on NCI/ADR-RES ovarian was 82.6%.
In the case of `CN(C)c1ncc(C#Cc2c(F)cccc2F)c2ccccc12`, the growth is 81.5% with SK-MEL-2 melanoma; 74.8% with EKVX NSCLC; 78.8% with SN12C renal; 54.8% in the assay on UO-31 renal; 112% in the assay on TK-10 renal; 96.3% in the assay with ACHN renal. Further, the growth is 100% in the assay on A498 renal; 96.3% with CCRF-CEM leukemia; 80.8% in the assay on MOLT-4 leukemia; 83.8% in the assay on SR leukemia; 68.1% in the assay with RPMI-8226 leukemia; 93.7% with OVCAR-8 ovarian. Also, the growth with OVCAR-5 ovarian is 99.8%; in the assay on OVCAR-4 ovarian, 85.3%; with SK-OV-3 ovarian, 89.3%; in the assay on IGROV1 ovarian, 48.2%; in the assay with OVCAR-3 ovarian, 88.4%; in the assay with HS 578T breast, 108%. Moreover, the growth with NCI/ADR-RES ovarian is 92.9%.
Regarding `COc1ccc(-c2cnc(-c3ccc(F)cc3)[nH]2)cc1`, the growth in the assay with SK-MEL-2 melanoma is 113%; with EKVX NSCLC it was 90.7%; in the assay with SN12C renal, 99%; in the assay on UO-31 renal, 84.5%; in the assay on TK-10 renal it was 230%; in the assay on ACHN renal it was 105%. Further, the growth is 97.1% in the assay with A498 renal; -48.2% (active) in the assay on CCRF-CEM leukemia; 54.7% in the assay with MOLT-4 leukemia; -29.7% (active) in the assay with SR leukemia; 44.5% with RPMI-8226 leukemia; 103% in the assay on OVCAR-8 ovarian. In addition, the growth in the assay with OVCAR-5 ovarian was 116%; with OVCAR-4 ovarian, 98.3%; with SK-OV-3 ovarian it was 121%; in the assay on IGROV1 ovarian, 95.3%; in the assay with OVCAR-3 ovarian it was 91.3%; in the assay on HS 578T breast, 99.2%. For the same molecule, the growth with NCI/ADR-RES ovarian is 115%.
For `COc1ccc(/C=N/C2=NNC(C)(c3ccccc3O)N2C(Cc2c[nH]c3ccccc23)C(=O)O)cc1` (stereo unspecified), the growth in the assay on SK-MEL-2 melanoma is 20.2%; with EKVX NSCLC it was 27.5%; with SN12C renal, 34.4%; with UO-31 renal it was 32.1%; in the assay with TK-10 renal, 70.4%; in the assay with ACHN renal, 46.5%. Moreover, the growth is 46.5% in the assay with A498 renal; 19.7% with CCRF-CEM leukemia; 14.4% in the assay with MOLT-4 leukemia; 6.53% (active) in the assay on SR leukemia; -15.2% (active) in the assay on RPMI-8226 leukemia; 17.1% in the assay with OVCAR-8 ovarian. Moreover, the growth was 69.4% in the assay with OVCAR-5 ovarian; 33.3% in the assay on OVCAR-4 ovarian; 46.8% in the assay with SK-OV-3 ovarian; 16.7% in the assay with IGROV1 ovarian; 30% with OVCAR-3 ovarian; 51.7% with HS 578T breast. For the same molecule, the growth in the assay on NCI/ADR-RES ovarian is 34.9%.
`COc1cc2nc(C(=O)N3CCCCC3)cc(Nc3ccccc3)c2cc1OC`: the growth was 99.5% in the assay on SK-MEL-2 melanoma; 97.3% in the assay on EKVX NSCLC; 98.9% in the assay with SN12C renal; 82.4% with UO-31 renal; 98.6% in the assay on TK-10 renal; 96.4% in the assay with ACHN renal. Further, the growth was 91% with A498 renal; 101% in the assay on CCRF-CEM leukemia; 97.3% in the assay with MOLT-4 leukemia; 81.7% in the assay on SR leukemia; 87.6% in the assay on RPMI-8226 leukemia; 98.3% in the assay with OVCAR-8 ovarian. The growth is 109% with OVCAR-5 ovarian; 100% with OVCAR-4 ovarian; 108% in the assay with SK-OV-3 ovarian; 98.3% in the assay on IGROV1 ovarian; 93.9% in the assay with OVCAR-3 ovarian; 95% in the assay on HS 578T breast. Moreover, in the assay with NCI/ADR-RES ovarian, the growth is 95.4%.
With `COc1ccc(C(=O)Cn2cnc3c(Nc4cc(C(=O)Nc5ccc(N6CCN(CCO)CC6)cc5)ccc4C)ncnc32)cc1`, the growth is 100% with SK-MEL-2 melanoma; 99% in the assay with EKVX NSCLC; 104% with SN12C renal; 87.6% with UO-31 renal; 102% in the assay with TK-10 renal; 103% with ACHN renal. Further, the growth is 111% in the assay with A498 renal; 105% in the assay with CCRF-CEM leukemia; 90% with MOLT-4 leukemia; 83.7% with SR leukemia; 96.7% in the assay on RPMI-8226 leukemia; 104% in the assay with OVCAR-8 ovarian. The growth is 104% in the assay with OVCAR-5 ovarian; 106% with OVCAR-4 ovarian; 99.2% in the assay with SK-OV-3 ovarian; 110% in the assay on IGROV1 ovarian; 100% in the assay with OVCAR-3 ovarian; 97.7% with HS 578T breast. Also, in the assay with NCI/ADR-RES ovarian, the growth was 104%.
